Results on 23 compounds are retold here after PubChem BioAssay (NCATS).

The target of assay [1] is Cellular tumor antigen p53 (Homo sapiens) (UniProt P04637). The assay can be described thus: Primary qHTS for small molecule compounds that upregulate eGFP-tagged delta133p53alpha (in N-terminal) cells. (AID 2060322). Further: nearly all actives have a fitted effect of over 75% in size. Further: potency means the concentration at half of the fitted maximal effect.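 On activation: cells pre-induced with doxycycline then dosed without doxycycline; series mostly up to about 56 µM; 0% = DMSO vehicle and 100% = reference activator.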 The settings on record: NCI-H358 eGFP-delta133p53alpha fluorescence, 24 h; activation: active compounds read high. A digest of the protocol:
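NCI-H358 cells pre-induced 24 h with 10 ng/ml doxycycline for eGFP-delta133p53alpha, plated dox-free and exposed 24 h at 37C to titrated compounds. Fixed, Hoechst-stained; gated GFP peak intensity by laser scanning cytometry, normalized to DMSO (0%) and 57.5 uM 5-azacytidine (100%).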
Background: qHTS replaces the single test concentration by a dilution series.

Assay [2] has as its target Aldehyde dehydrogenase, mitochondrial (Homo sapiens) (UniProt P05091). As to the kind of experiment: qHTS for Inhibitors of the Aldehyde Dehydrogenase Family (ALDH2) Primary screen (AID 2061308).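 Further: plate controls were vehicle for no effect and reference inhibitor for full effect; nearly all actives have a fitted effect of over 55% in size.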
The target in assay [3] is Retinaldehyde dehydrogenase 3 (Homo sapiens) (UniProt P47895). As to the kind of experiment: qHTS for Inhibitors of the Aldehyde Dehydrogenase Family (ALDH1A3) Primary screen (AID 2061315).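 Further: plate controls were DMSO vehicle for no effect and reference inhibitor for full effect.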

Where “and” joins values, the source holds several entries; their conditions need not be identical. Equal entries are not always repeated. Inconclusive results are not listed. Values without a mark were called inactive. Calls of active or inactive are those of the source. The call rests on the fitted dose curve; in most records, active means well fitted curve in the direction sought with a large enough effect; inconclusive means small, poorly fitted or top-dose-only effect, or another doubt; inactive means no such curve, though single readings can be large; an effect the other way counts as inactive or inconclusive. Peptide text beside a SMILES is read from it.

Sequence of Cellular tumor antigen p53 (Homo sapiens) (P04637 whole entry, looked up): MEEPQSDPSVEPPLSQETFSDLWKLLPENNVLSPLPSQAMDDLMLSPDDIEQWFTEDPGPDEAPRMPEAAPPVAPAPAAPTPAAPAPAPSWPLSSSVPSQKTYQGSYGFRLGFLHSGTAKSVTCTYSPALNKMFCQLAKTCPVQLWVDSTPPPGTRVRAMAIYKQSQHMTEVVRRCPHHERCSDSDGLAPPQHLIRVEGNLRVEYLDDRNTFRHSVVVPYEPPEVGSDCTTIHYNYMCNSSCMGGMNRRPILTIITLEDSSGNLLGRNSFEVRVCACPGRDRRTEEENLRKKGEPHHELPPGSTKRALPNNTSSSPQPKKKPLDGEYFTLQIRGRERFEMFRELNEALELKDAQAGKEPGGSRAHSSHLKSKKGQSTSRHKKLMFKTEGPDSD

Regarding `C=C1C(=O)OC[C@H]2C(C(=O)O)=CC3CC(C)(C)C[C@@]132` (some centres undefined), the activation in assay [1] is 13.4%. Also, the Potency result in assay [2] and in assay [3] was “inactive” each time.
Regarding `COC(=O)[C@H](OC(C)=O)[C@H]1C(C)(C)C(=O)[C@H]2CC3=C4CC(=O)O[C@@H](c5ccoc5)[C@]4(C)CCC3[C@@]1(C)C2=O` (some centres undefined), the activation in assay [1] is 2.68%. The Potency entry in assay [2] and in assay [3] was “inactive” each time.
`C[C@@H]1O[C@@H](O[C@H]2[C@H](OC(=O)[C@]34CCC(C)(C)C[C@H]3C3=CCC5[C@@]6(C)C[C@H](O)[C@H](O[C@@H]7O[C@H](CO)[C@@H](O)[C@H](O)[C@H]7O)[C@@](C)(CO)C6[C@H](O)C[C@@]5(C)[C@]3(C)C[C@H]4O)OC[C@H](O)[C@@H]2O)[C@H](O)[C@H](O)[C@H]1O[C@@H]1OC[C@@H](O)[C@H](O[C@H]2OC[C@](O)(CO)[C@H]2O)[C@H]1O` (some centres undefined): in assay [1], the activation is 27.7%. Moreover, the activity change, negative = inhibition in assay [2] is 5.31% [at 11.2 µM]; in assay [3], -7.49% [at 11.2 µM].
With `CC1CCC2C(=CCC(O)C2(C)C)C1(C)Cc1c(O)cc(CO)c(C=O)c1O` (centres undefined), the activation in assay [1] was 9.92%. In addition, the Potency entry in assay [2] and in assay [3] was “inactive” each time.
In the case of `CCC(C)C(=O)OC[C@H]1O[C@H](O[C@H]2O[C@H](CO)[C@@H](O)[C@H](O)[C@H]2O)[C@H](O)[C@@H](O)[C@@H]1O` (some centres undefined), in assay [1], the activation was 1.53%. In addition, the Potency entry in assay [2] and in assay [3] was “inactive” throughout.
In the case of `C=C1CC/C=C(/CO)C(=O)C[C@@H]2[C@@H]1CC2(C)C`, the activation in assay [1] is 7.14%. Also, the Potency result in assay [2] and in assay [3] was “inactive” throughout.
Consider `CC1CCC(=O)CC(O)C(O)CC(=O)O1` (centres undefined), for which the activation in assay [1] was 10.7%. In addition, the Potency result in assay [2] and in assay [3] was “inactive” in each case.
For `NC(=O)c1csc(C2OC(CO)C(O)C2O)n1` (centres undefined), the activation in assay [1] was -7%. Further, the Potency entry in assay [2] and in assay [3] was “inactive” each time.
Consider `CC(=O)O[C@H]1[C@@]2(O)C[C@H](C)[C@H](OC(=O)c3ccccc3)[C@@H]2[C@@H](OC(=O)CO)[C@]2(OC(C)=O)C[C@H]3C(=O)C(C)(C)C[C@@H]3[C@@]1(C)[C@H]2OC(C)=O`, for which the activation in assay [1] was -6.25%. For the same compound, the Potency result in assay [2] and in assay [3] was “inactive” throughout.
As for `C=C1CCc2occ(C)c2[C@H]2[C@H]1[C@@]13O[C@@]1(C[C@@H](C)[C@H]3OC(C)=O)[C@H]1O[C@@]21C`, in assay [1], the activation was -19.6%. For the same compound, the Potency result in assay [2] and in assay [3] was “inactive” each time.
In the case of `C=C1C[C@]23C[C@H]1[C@@H](O)C[C@H]2[C@@]12C=C[C@H](O)[C@@](C)(C(=O)O1)[C@H]2[C@@H]3C(=O)O`, the activation in assay [1] was -13%. Also, the Potency result in assay [2] and in assay [3] was “inactive” throughout.
As for `Nc1ccc(S(=O)(=O)Nc2nccs2)cc1`, in assay [1], the activation is 18.4% and 0.333%. Also, the Potency result in assay [2] and in assay [3] was “inactive” in each case.
`C=C1CCC2[C@](C)(CCC[C@@]2(C)C=O)[C@H]1CC/C(C)=C/CO` (some centres undefined): in assay [1], the activation is 11.5%. Also, the Potency result in assay [2] and in assay [3] was “inactive” throughout.
On to `CO[C@@H]1[C@H](O)CCC2(CO2)[C@H]1[C@@]1(C)O[C@@H]1CC=C(C)C` (some centres undefined), for which the activation in assay [1] was 0.763%. For the same compound, the Potency entry in assay [2] and in assay [3] was “inactive” in each case.
As to `C[C@]12C=C[C@@]3(CCC4[C@](C)(CO)CCC[C@@]4(C)C3CC1)C2` (some centres undefined), in assay [1], the activation was -5.36%. Besides, the Potency entry in assay [2] and in assay [3] was “inactive” throughout.
`C=CC(C)(O)CC/C=C(\C)C(=O)OC1C(O)C(CO)OC(OC(=O)C23CCC(C)(C)CC2C2=CCC4C5(C)CCC(OC6OC(COC7OCC(OC(C)=O)C(O)C7OC7OC(COC(C)=O)C(O)C(O)C7OC(C)=O)C(O)C(O)C6OC6OCC(O)C(O)C6O)C(C)(C)C5CCC4(C)C2(C)C(O)C3O)C1OC1OCC(OC2OCC(O)C(OC3OCC(O)C(O)C3O)C2O)C(O)C1O` (centres undefined): the activation in assay [1] is -12.2%. The activity change, negative = inhibition in assay [2] is 11.4% [at 11.2 µM]; in assay [3], 12.6% [at 11.2 µM].
Regarding `C[C@@H](O)[C@H](N)C(=O)N1CCC[C@H]1C(=O)N1CCC[C@H]1C(=O)N[C@H](C(N)=O)[C@@H](C)O` (H-TPPT-NH2), in assay [1], the activation is 1%. Besides, the activity change, negative = inhibition in assay [2] is 5.09% [at 11.2 µM]; in assay [3], -29.1% [at 11.2 µM].
`COC(=O)N1CCC(n2ncc3c(N4CCOCC4)nc(-c4ccc(NC(=O)Nc5ccc(CO)cc5)cc4)nc32)CC1`: the Potency in assay [1] is 21.3 µM (active). Besides, the Potency result in assay [2] and in assay [3] was “inactive” in each case.
On to `CC(=O)O[C@H]1[C@H](OC(=O)C(C)C)[C@]2(C)OC3(CC[C@]2(C)[C@H]2CCC[C@]4(CO4)[C@]12C)COC(=O)C3` (some centres undefined), for which the activation in assay [1] was 1.53%. For the same compound, the Potency entry in assay [2] and in assay [3] was “inactive” in each case.
Take `CC(C)CC[C@@H](O)[C@](C)(O)[C@H]1CC[C@@]2(O)C3=CC(=O)[C@@H]4C[C@@H](O)[C@@H](O)C[C@]4(C)[C@H]3CC[C@]12C`: the activation in assay [1] was -7%. Moreover, the Potency result in assay [2] and in assay [3] was “inactive” in each case.
Take `CC(O)CCc1ccc(O[C@@H]2O[C@H](CO)[C@@H](O)[C@H](O)[C@H]2O)cc1` (some centres undefined): the activation in assay [1] is -10.7%. In addition, the Potency result in assay [2] and in assay [3] was “inactive” throughout.
Take `O=C(NCCN1CCCC1)c1cc(-c2ccc(CN3CCOCC3)cc2)nc2ccc(F)cc12`: in assay [1], the activation is 3.67%. In addition, the Potency result in assay [2] and in assay [3] was “inactive” throughout.
As to `C[C@@H]1O[C@@H](O[C@H]2[C@H](OC(=O)[C@]34CCC(C)(C)C[C@H]3C3=CCC5[C@@]6(C)C[C@@H](O)[C@@H](O)[C@@](C)(CO)C6[C@H](O)C[C@@]5(C)[C@]3(C)CC4)OC[C@H](O)[C@@H]2O)[C@H](O)[C@H](O)[C@H]1O[C@@H]1OC[C@@H](O)[C@H](O[C@H]2O[C@H](C)[C@@H](O)[C@H](O)[C@@H]2O)[C@H]1O` (some centres undefined), the activation in assay [1] is -2.68%. Further, the Potency result in assay [2] and in assay [3] was “inactive” throughout.
